From the supplement of paper PMC7801607

Tests used:
CHO = assay: % viability of CHO cells (MTT); higher = less toxic; conditions: 48 h
Procedure, shortened: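 For 48 h, attached CHO cells (10^6 cells/well, 200 µL, seeded the night before) were kept in fresh medium carrying compound at 2 or 20 µM. A colorimetric tetrazolium (MTT) assay then gave survival as percent viability versus untreated cells.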

HepG2-A16-CD81 = assay: % inhibition of HepG2 viability (CellTiter-Glo); higher = more toxic; conditions: 5 µM
[1] = tested on: Plasmodium falciparum NF54 stage IV/V gametocytes; assay: % inhibition of gametocyte viability (PrestoBlue); higher = more inhibition; conditions: 48 h
Procedure, shortened: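 Stage IV/V NF54 gametocytes at 2% gametocytaemia and 5% haematocrit (100 µL/well) were treated with compound at 1 or 5 µM and incubated for 48 h at 37 °C under stationary, hypoxic conditions. PrestoBlue (10 µL) was then added for 2 h, and fluorescence at 612 nm was read on 70 µL of transferred supernatant. Percent inhibition of gametocyte viability was normalised to vehicle and kill controls within one run.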

[2] = tested on: Plasmodium falciparum NF54 asexual blood stage; assay: % inhibition of asexual blood stage proliferation (pLDH); higher = more inhibition; conditions: 72 h
Procedure, shortened: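 Plasmodium falciparum NF54 ring-stage cultures (1% haematocrit, 2% parasitaemia) were incubated with compound at 2 or 20 µM for 72 h at 37 °C under 4% CO2, 3% O2 and 93% N2. Survival was read at 620 nm with the parasite lactate dehydrogenase assay. Results were reported as percent inhibition of asexual proliferation relative to controls.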

[3] = tested on: Plasmodium falciparum NF54 stage IV/V gametocytes; assay: % inhibition of gametocyte viability (ATP bioluminescence); higher = more inhibition; conditions: 24 h
Procedure, shortened: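 Stage IV/V NF54 gametocytes from density gradients (30,000 per well, 96-well plates) were incubated with compound at 1 or 5 µM for 24 h at 37 °C. A single run supplied percent inhibition of gametocyte viability, based on ATP measured with Promega BacTiter Glo and normalised to control wells.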

[4] = tested on: Plasmodium falciparum NF54 stage IV/V gametocytes; assay: % inhibition of gametocyte viability (luciferase reporter); higher = more inhibition; conditions: 48 h
Procedure, shortened: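 Percent inhibition came from luminescence and was normalised to controls in a single run. Gametocytes (stage IV/V, NF54-Pfs16-GFP-Luc line, 2% gametocytaemia, 2% haematocrit) were treated with compound at 1 or 5 µM and incubated for 48 h at 37 °C without agitation under hypoxia. Readings used 30 µL lysate with 30 µL Promega luciferin substrate on a GloMax-Multi+ reader, integrating for 10 s.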

[5] = tested on: Plasmodium berghei ANKA liver stage in HepG2-A16-CD81; assay: % inhibition of liver stage parasite viability (luciferase); higher = more inhibition; conditions: 5 µM; 48 h
Experimental: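 Single-concentration screen of the MMV Pandemic Response Box. P. falciparum NF54 asexual blood stages: pLDH assay, 72 h at 37 °C, 2 and 20 µM, n=2. Stage IV/V gametocytes (NF54): luciferase reporter (NF54-Pfs16-GFP-Luc, 48 h), ATP bioluminescence (24 h) and PrestoBlue (48 h) at 1 and 5 µM, n=1. P. berghei liver stage (luciferase in HepG2-A16-CD81, 48 h post infection) at 5 µM, n=4. All normalised to DMSO and kill controls as % inhibition.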
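Throughout, for % inhibition of HepG2 viability (CellTiter-Glo): HepG2-A16-CD81 hepatoma cells plated as in the liver-stage assay but without sporozoites, with DMSO wells as negative and 25 µM puromycin as positive control.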

| Structure (SMILES) | % viability of CHO cells (CHO; 2 µM) [%] | % viability of CHO cells (CHO; 20 µM) [%] | % inhibition of HepG2 viability (HepG2-A16-CD81) [%] | % inhibition of gametocyte viability ([1]; 1 µM) [%] | % inhibition of gametocyte viability ([1]; 5 µM) [%] | % inhibition of asexual blood stage proliferation ([2]; 2 µM) [%] | % inhibition of asexual blood stage proliferation ([2]; 20 µM) [%] | % inhibition of gametocyte viability ([3]; 1 µM) [%] | % inhibition of gametocyte viability ([3]; 5 µM) [%] | % inhibition of gametocyte viability ([4]; 1 µM) [%] | % inhibition of gametocyte viability ([4]; 5 µM) [%] | % inhibition of liver stage parasite viability [5] [%] |
| --- | --- | --- | --- | --- | --- | --- | --- | --- | --- | --- | --- | --- |
| COc1ccc2c(c1)cc(CNC(=O)c1cc3ccccc3o1)n2CC(=O)O | 90.6 | 111 | 3.58 | < 0 | 26 | -3.06 | 7.62 | 1.71 | < 0 | < 0 | < 0 | 24.3 |
| O=C(O)C[C@H]1CC[C@H](c2ccc(-c3ccc(Nc4ccc(C(F)(F)F)nc4)cn3)cc2)CC1 | 115 | 77.1 | 4.22 | 24.3 | 3.88 | 24.2 | 39.5 | 7.64 | 6.34 | < 0 | < 0 | 39.5 |
| CC(=O)NC[C@H]1CN(c2ccc(N3CCSCC3)c(F)c2)C(=O)O1 | 105 | 91.5 | 4.22 | < 0 | < 0 | 37.1 | 49.9 | < 0 | < 0 | < 0 | < 0 | 50.2 |
| CC(=O)N[C@H](C)C(=O)N[C@H](Cc1ccccc1)C(=O)O | 91.7 | 87.7 | 8.11 | < 0 | -0.199 | 24.6 | 81.8 | < 0 | < 0 | 17.2 | < 0 | 0.6 |
| CCc1oc2ccccc2c1C(=O)c1ccc(O)cc1 | 152 | 112 | 9.97 | < 0 | 17.5 | 29.1 | 6.67 | < 0 | < 0 | < 0 | 9.06 | 39.9 |
| O=C1NC(=S)N/C1=C\c1cc(Br)cc(Br)c1O | 91.8 | 63.5 | -2.5 | 1.86 | < 0 | 10.8 | 17.1 | < 0 | < 0 | < 0 | < 0 | -2.17 |
| Nc1nc(NC2Cc3ccc(F)cc3C2)nc(N2CCCCC2)n1 (stereo not drawn) | 96 | 79.3 | 2.58 | 28.3 | 55.5 | 26.7 | 91 | 5.3 | < 0 | < 0 | 7.28 | 23.6 |
| C[C@H]1CC[C@@]2(O)C(C)(C)[C@@H]3CC[C@@]2(C)[C@H]1C3 | 119 | 112 | -2.52 | < 0 | < 0 | 7.01 | 18.1 | < 0 | < 0 | < 0 | < 0 | 29.2 |
| C/C(=N\NC(=O)C1CC1c1ccccc1)c1ccc(NC(=O)c2ccco2)cc1 (stereo not drawn) | 101 | 69.1 | -5.96 | < 0 | 14.5 | 18.8 | 38.7 | 3.34 | < 0 | < 0 | < 0 | 13.7 |
| CC(C)c1cc2c(cc1S(=O)(=O)O)[C@@]1(C)CCC[C@@](C)(C(=O)O)[C@@H]1CC2 | 93.3 | 109 | 3.51 | 43.4 | 12.4 | 26 | 89 | < 0 | < 0 | < 0 | < 0 | 38.5 |
| O=C(Nc1[nH]c(=O)ncc1F)c1ccccc1 | 103 | 106 | 1.79 | 1.43 | 5.2 | 2.42 | 1.98 | < 0 | < 0 | < 0 | < 0 | 24.1 |
| CC(C)Oc1ccc(-n2cnc3cc(/C=C\c4ccc(C(C)(C)O)cc4)ccc32)cc1 | 113 | 115 | 5.08 | 30.8 | 32.2 | 25.6 | 54.7 | < 0 | < 0 | < 0 | < 0 | 20.4 |
| CN(C)c1[nH]c(=O)ncc1F | 111 | 104 | 11.9 | < 0 | < 0 | -4.48 | 8.8 | 2.44 | < 0 | < 0 | < 0 | 26.1 |
| CN(C)CCCOc1ccc(-c2ccc3ncc4c(c3c2)n(C2CCOCC2)c(=O)n4C)cn1 | 99.8 | 75.9 | 4 | 61.8 | 91.9 | 68.1 | 57.1 | 18.7 | 33.7 | 78.1 | 92 | 64.6 |
| CCc1cc(O)c(Oc2cccnc2N)cc1F | 64.8 | 62.9 | -0.638 | < 0 | < 0 | 8.28 | 20.8 | < 0 | < 0 | < 0 | < 0 | 18.6 |
| O=S(=O)(NCB(O)O)c1cc2c(Cl)ccc(Cl)c2s1 | 91.2 | 59.2 | 30.9 | 22.6 | 27.1 | -17.5 | -8.49 | < 0 | < 0 | < 0 | < 0 | -37.4 |
| Cc1cccc(CC(=O)N[C@H]2CCOC2=O)c1 | 95.4 | 98.6 | 5.04 | < 0 | 21.6 | 35.3 | 53.6 | < 0 | < 0 | < 0 | 5.44 | 4.19 |
| O=C1c2cccc3cccc(c23)C(=O)N1CC1CO1 (stereo not drawn) | 107 | 108 | -6.3 | 7.65 | 8.86 | 22 | 66.9 | < 0 | < 0 | < 0 | 3.81 | 14.1 |
| CCCCc1ccc(-c2cc(C(=O)O)cc(-c3ccc(Cl)cc3)n2)cc1 | 93.4 | 108 | 14.4 | 9.55 | 12.3 | 43 | 102 | < 0 | < 0 | 0.176 | 8.67 | 40 |
